The results in this text go back to PubChem BioAssay (Tox21).

Where “and” joins values, the source holds several entries; their conditions need not be identical. Equal entries are not always repeated. Inconclusive results are not listed. Some compounds were tested as several samples or in several runs, with calls that do not always agree. Calls of active or inactive are those of the source. Unless noted, calls come from the whole dose curve; as a rule, active = well fitted curve in the direction sought with a large enough effect in the repeat runs; inconclusive = weak or mixed curves; inactive = no such curve, though single readings can be large; an effect the other way counts as inactive or inconclusive.

Test [1] in a line: qHTS assay to identify small molecule antagonists of the thyroid receptor (TR) signaling pathway (AID 743065). Note: series mostly up to about 70 µM; nearly all actives have a fitted effect of over 55% in size. A digest of the protocol: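 GH3.TRE-Luc rat pituitary cells carrying two TR response elements driving luciferase were plated for 4 h, given compound plus 1 nM T3 (final), and incubated 23.5 h at 37 C. ONE-Glo luminescence measured reporter inhibition; CellTiter-Fluor fluorescence tracked cytotoxicity.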
(In general: Quantitative high-throughput screening tests each substance at several concentrations.)

In test [2] the test system is thyroid hormone receptor (rat, GH3 cells). Kind of test: qHTS assay to identify small molecule agonists of the thyroid receptor (TR) signaling pathway (AID 743066; calls by dose curve).
The target of test [3] is Estrogen receptor (Homo sapiens) (UniProt P03372). Kind of test: qHTS assay to identify small molecule antagonists of the estrogen receptor alpha (ER-alpha) signaling pathway (AID 743069; active = well fitted curve in the direction sought with a large enough effect in the signal ratio in the repeat runs, not every such curve was filed as active; the % refers to the signal ratio). Summed up: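 Screening used a UAS-driven beta-lactamase reporter integrated into HEK293 cells expressing ER-alpha, stimulated with 17beta-estradiol alongside test compounds over 18 hr at 37C; signal came from LiveBLAzer B/G FRET fluorescence.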
Chain of Estrogen receptor (Homo sapiens) (P03372 whole entry, looked up): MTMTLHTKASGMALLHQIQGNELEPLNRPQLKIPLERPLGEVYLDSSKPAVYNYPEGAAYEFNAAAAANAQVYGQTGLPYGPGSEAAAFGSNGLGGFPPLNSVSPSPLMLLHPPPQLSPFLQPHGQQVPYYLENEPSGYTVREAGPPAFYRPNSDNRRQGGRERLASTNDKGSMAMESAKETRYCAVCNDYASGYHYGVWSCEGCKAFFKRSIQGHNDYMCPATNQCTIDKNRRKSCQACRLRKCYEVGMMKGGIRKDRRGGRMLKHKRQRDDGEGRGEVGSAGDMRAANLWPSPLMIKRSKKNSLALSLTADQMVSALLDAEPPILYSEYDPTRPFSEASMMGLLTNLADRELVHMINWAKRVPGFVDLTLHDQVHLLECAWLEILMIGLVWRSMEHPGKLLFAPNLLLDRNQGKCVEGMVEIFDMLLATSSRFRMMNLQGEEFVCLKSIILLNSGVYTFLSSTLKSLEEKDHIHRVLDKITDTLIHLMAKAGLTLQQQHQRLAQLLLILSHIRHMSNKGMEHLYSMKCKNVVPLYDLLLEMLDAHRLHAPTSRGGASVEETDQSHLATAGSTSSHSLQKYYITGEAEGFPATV

Test [4] is described as follows: qHTS assay to identify small molecule antagonists of the estrogen receptor alpha (ER-alpha) signaling pathway - cell viability counter screen (AID 743074; calls by dose curve; note: nearly all actives have a fitted effect of over 45% in size).
Test [5] deals with Estrogen receptor (Homo sapiens) (UniProt P03372). Kind of test: qHTS assay to identify small molecule agonists of the estrogen receptor alpha (ER-alpha) signaling pathway (AID 743075; calls by dose curve).
Test [6] has the same target. Kind of test: qHTS assay to identify small molecule agonists of the estrogen receptor alpha (ER-alpha) signaling pathway using the BG1 cell line (AID 743079). Note: nearly all actives have a fitted effect of over 20% in size. Note: potency is the fitted concentration of half-maximal effect.
The nature of test [7]: qHTS assay to identify small molecule antagonists of the estrogen receptor alpha (ER-alpha) signaling pathway using the BG1 cell line (AID 743080; calls by dose curve;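 note: BG1 cells stimulated with 17beta-estradiol alongside compound; series mostly up to about 70 µM; nearly all actives have a fitted effect of over 25% in size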). A digest of the protocol:
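Endogenous full-length ER-alpha in BG1-Luc-4E2 cells drives a stably integrated 4×ERE luciferase gene; compounds were tested against 17beta-estradiol over 21.5 h, with luminescence and multiplexed viability fluorescence recorded.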

Test [8] is described as follows: qHTS assay to identify small molecule antagonists of the estrogen receptor alpha (ER-alpha) signaling pathway using the BG1 cell line - cell viability counter screen (AID 743081).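 Note: compound given together with 17beta-estradiol as the ER stimulus; nearly all actives have a fitted effect of over 45% in size.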 Note: potency is the fitted concentration of half-maximal effect.
The target in the next test is Aromatase (Homo sapiens) (UniProt P11511). The experiment in a line: qHTS assay to identify aromatase inhibitors (AID 743083). Note: series mostly up to about 70 µM; nearly all actives have a fitted effect of over 55% in size.
Chain of Aromatase (Homo sapiens) (P11511 whole entry, looked up): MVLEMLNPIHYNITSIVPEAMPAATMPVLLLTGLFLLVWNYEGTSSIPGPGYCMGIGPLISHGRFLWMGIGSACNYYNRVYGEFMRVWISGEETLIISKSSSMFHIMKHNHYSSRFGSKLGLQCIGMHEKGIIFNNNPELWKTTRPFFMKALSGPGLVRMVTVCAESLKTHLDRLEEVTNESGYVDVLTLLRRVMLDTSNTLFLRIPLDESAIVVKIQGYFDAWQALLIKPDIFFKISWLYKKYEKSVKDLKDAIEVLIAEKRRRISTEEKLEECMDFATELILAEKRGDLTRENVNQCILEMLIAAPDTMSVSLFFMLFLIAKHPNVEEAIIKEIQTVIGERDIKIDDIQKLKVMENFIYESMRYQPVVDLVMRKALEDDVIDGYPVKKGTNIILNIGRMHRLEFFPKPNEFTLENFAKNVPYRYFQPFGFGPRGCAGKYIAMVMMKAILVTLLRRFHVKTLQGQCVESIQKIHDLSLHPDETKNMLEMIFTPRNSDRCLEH
Test [9] is described as follows: qHTS assay to identify aromatase inhibitors - cell viability counter screen (AID 743084).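 Note: cells stimulated with testosterone during compound exposure; nearly all actives have a fitted effect of over 55% in size.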 Note: potency is the fitted concentration of half-maximal effect.
Test [10] concerns the target Aryl hydrocarbon receptor (Homo sapiens) (UniProt P35869). The experiment in a line: qHTS assay to identify small molecule that activate the aryl hydrocarbon receptor (AhR) signaling pathway (AID 743085).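 For activation: HG2L7.5c1 human HepG2 liver cells with stably integrated DRE-driven firefly reporter; series mostly up to about 70 µM.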 Note: nearly all actives have a fitted effect of over 15% in size. Note: potency is the fitted concentration of half-maximal effect. Summed up: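 Luminescence read-out: ONE-Glo reagent, 30 min at room temperature, in HG2L7.5c1 HepG2 reporter cells treated 24 h at 37C. Viability was measured beforehand by CellTiter-Fluor fluorescence after 30 min at 37C.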

Test [11] in a line: qHTS assay to identify small molecule that activate the aryl hydrocarbon receptor (AhR) signaling pathway - cell viability counter screen (AID 743086). Note: nearly all actives have a fitted effect of over 45% in size. Note: potency is the fitted concentration of half-maximal effect. A digest of the protocol: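 HepG2-AhR-luc (HG2L7.5c1) cells, 4000/well, were preincubated 5 h at 37C, exposed to compound in qHTS format for 24 hr at 37C, then given CellTiter-Fluor for 30 min; viability was read as fluorescence in the reporter wells.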

Test [12] concerns the target Peroxisome proliferator-activated receptor gamma (Homo sapiens) (UniProt P37231). The experiment in a line: qHTS assay to identify small molecule agonists of the peroxisome proliferator-activated receptor gamma (PPARg) signaling pathway (AID 743094; active = well fitted activation curve with a large enough effect in the signal ratio in the repeat runs, not every such curve was filed as active; the % refers to the signal ratio). A digest of the protocol:
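Fluorescence-based beta-lactamase readout in HEK293H PPARg UAS-bla cells after 17 h compound exposure (37C) and 1 h B/G FRET substrate incubation at room temperature.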

Test [13] can be described thus: qHTS assay to identify small molecule antagonists of the peroxisome proliferator-activated receptor gamma (PPARg) signaling pathway - cell viability counter screen (AID 743194). Note: nearly all actives have a fitted effect of over 55% in size. Summed up: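 PPARg-UAS-bla HEK293H cells were plated, rested 5 h at 37 C, then treated with compounds plus rosiglitazone (50 nM final) for 17 h at 37 C; viability was then read by CellTiter-Glo luminescence after 30 min at room temperature.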

A short description of test [14]: qHTS assay for small molecule agonists of the antioxidant response element (ARE) signaling pathway (AID 743202; active = well fitted activation curve with a large enough effect in the signal ratio in the repeat runs, not every such curve was filed as active; the % refers to the signal ratio). Summed up: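 Steps: seed ARE-bla HepG2 cells (2,000/well); incubate 5 h at 37 C; add compounds by pin tool; incubate 16 h at 37 C; add FRET substrate; read fluorescence after 2 h at RT.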
The nature of test [15]: qHTS assay for small molecule agonists of the antioxidant response element (ARE) signaling pathway - cell viability counter screen (AID 743203; calls by dose curve; note: nearly all actives have a fitted effect of over 55% in size). A digest of the protocol: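 Parallel cytotoxicity read-out for the ARE-bla screen: HepG2 reporter cells, 16 hrs with compounds, then CellTiter-Glo luminescence.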
The nature of test [16]: qHTS assay for small molecule activators of the heat shock response signaling pathway - cell viability counter screen (AID 743209). Note: nearly all actives have a fitted effect of over 50% in size. Summed up:
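To flag cytotoxic compounds, HSE-bla HeLa cells plated at 1500 cells/well were dosed for 5 h at 37 C, followed by the reporter FRET read and then CellTiter-Glo, with luminescence recorded 30 min after reagent addition.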

A short description of test [17]: qHTS assay for small molecule activators of the heat shock response signaling pathway (AID 743210; active = well fitted activation curve with a large enough effect in the signal ratio in the repeat runs, with a control signal flat, not every such curve was filed as active; the % refers to the signal ratio;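 note: HeLa cells with beta-lactamase reporter driven by heat shock elements; series mostly up to about 63 µM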). A digest of the protocol: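 Activation of heat shock element-controlled beta-lactamase expression is measured in HeLa cells by LiveBLAzer FRET fluorescence, with compound exposure lasting 5 h at 37 C and substrate loading 2.5 h at room temperature.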
Test [18] can be described thus: qHTS assay to identify small molecule agonists of the peroxisome proliferator-activated receptor delta (PPARd) signaling pathway - cell viability counter screen (AID 743211). Note: nearly all actives have a fitted effect of over 55% in size. Summed up:
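Read-out: CellTiter-Glo luminescence, 30 min RT, measured in the same wells as the beta-lactamase reporter. Cells: GeneBLAzer PPAR delta UAS-bla HEK293H, 3000 cells/well, compound exposure 17 h at 37C.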

The target of test [19] is Peroxisome proliferator-activated receptor gamma (Homo sapiens) (UniProt P37231). The experiment in a line: qHTS assay to identify small molecule antagonists of the peroxisome proliferator-activated receptor gamma (PPARg) signaling pathway (AID 743191; calls by dose curve; note: series mostly up to about 63 µM; nearly all actives have a fitted effect of over 30% in size). Summed up: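 GeneBLAzer PPARg UAS-bla HEK293H cells carrying a UAS-driven beta-lactamase reporter were plated at 3000 cells/well, preincubated 5 h at 37C, then given compound for 17 h at 37C; LiveBLAzer B/G FRET substrate was read after 1 h at room temperature.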
Chain of Peroxisome proliferator-activated receptor gamma (Homo sapiens) (P37231 whole entry, looked up): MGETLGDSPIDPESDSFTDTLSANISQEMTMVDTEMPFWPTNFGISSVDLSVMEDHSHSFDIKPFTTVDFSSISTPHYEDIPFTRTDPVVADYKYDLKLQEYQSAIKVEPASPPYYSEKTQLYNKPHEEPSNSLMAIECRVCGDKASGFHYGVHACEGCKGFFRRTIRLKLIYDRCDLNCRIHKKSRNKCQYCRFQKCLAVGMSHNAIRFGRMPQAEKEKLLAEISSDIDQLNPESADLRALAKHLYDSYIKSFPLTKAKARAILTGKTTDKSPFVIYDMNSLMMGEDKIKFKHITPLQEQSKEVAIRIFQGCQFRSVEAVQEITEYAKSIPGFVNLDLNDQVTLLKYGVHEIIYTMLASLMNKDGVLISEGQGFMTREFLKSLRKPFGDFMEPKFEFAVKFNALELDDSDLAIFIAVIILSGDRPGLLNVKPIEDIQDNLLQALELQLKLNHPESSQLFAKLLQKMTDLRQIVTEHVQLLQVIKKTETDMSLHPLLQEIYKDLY

Chain of Aryl hydrocarbon receptor (Homo sapiens) (P35869 whole entry, looked up): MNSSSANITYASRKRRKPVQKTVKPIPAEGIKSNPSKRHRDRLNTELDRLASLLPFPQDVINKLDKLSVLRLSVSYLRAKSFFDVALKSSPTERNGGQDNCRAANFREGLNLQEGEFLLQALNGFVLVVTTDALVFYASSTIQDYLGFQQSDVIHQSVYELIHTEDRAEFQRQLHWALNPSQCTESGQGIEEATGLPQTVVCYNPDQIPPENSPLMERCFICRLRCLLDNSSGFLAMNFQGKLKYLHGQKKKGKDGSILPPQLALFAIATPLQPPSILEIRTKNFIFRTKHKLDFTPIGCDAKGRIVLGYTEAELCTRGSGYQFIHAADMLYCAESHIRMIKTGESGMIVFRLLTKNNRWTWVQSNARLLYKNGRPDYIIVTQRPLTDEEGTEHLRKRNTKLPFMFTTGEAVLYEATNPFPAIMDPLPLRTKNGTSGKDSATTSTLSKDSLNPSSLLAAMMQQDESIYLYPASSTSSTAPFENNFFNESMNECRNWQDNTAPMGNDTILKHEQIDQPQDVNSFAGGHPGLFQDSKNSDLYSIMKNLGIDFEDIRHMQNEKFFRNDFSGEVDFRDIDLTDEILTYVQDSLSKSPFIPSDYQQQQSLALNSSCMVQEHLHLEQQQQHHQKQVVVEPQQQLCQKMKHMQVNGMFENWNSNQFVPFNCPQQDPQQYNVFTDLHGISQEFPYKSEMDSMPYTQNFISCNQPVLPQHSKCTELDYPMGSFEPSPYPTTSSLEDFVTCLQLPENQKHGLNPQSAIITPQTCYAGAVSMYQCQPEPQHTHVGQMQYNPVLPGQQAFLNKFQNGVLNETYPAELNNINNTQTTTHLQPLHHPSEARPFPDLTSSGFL

As for `CCCC(O)C(CC)CO` (centres undefined), the Potency entry in [1], in test [2], in test [3], in [4], in test [5] and in [6] was “inactive” throughout. Also, the Potency result (in [7]; in test [8]; with Aromatase (Homo sapiens); in test [9]; in test [10]; in test [11]) was “inactive” throughout. For the same compound, the Potency result in [14] was “inactive”. In addition, the compound was called inactive in test [12], in [13], in [15], in test [16], in [17] and in test [18].

For `O=C(O)CS`, the Potency result in test [1], in [2], in test [3], in [4], in [5] and in test [6] was “inactive” each time. In addition, the Potency result (in test [7]; in test [8]; in the test with Aromatase (Homo sapiens); in [9]; in test [10]; in [11]) was “inactive” throughout. Besides, the Potency result in test [14] is “inactive”. Moreover, the compound was called inactive in test [12], in test [19], in [13], in test [15], in test [16] and in test [17]. In addition, in test [18], the compound was called inactive.

Consider `OC(Cn1cncn1)(Cn1cncn1)c1ccc(F)cc1F`, for which the Potency entry in [1], in test [2], in [3], in test [4], in test [5] and in [6] was “inactive” throughout. The Potency result in [7], in test [8], in [9], in test [11] and in test [14] was “inactive” each time. Moreover, the result in test [12], in test [19], in test [13], in test [15], in [16] and in test [18] was inactive.

For `CCCC(CCC)C(=O)O`, the Potency result in test [1], in [2], in test [3], in [4], in test [5] and in test [6] was “inactive” each time. For the same compound, the Potency result (in [7]; in test [8]; with Aromatase (Homo sapiens); in [9]; in test [10]; in test [11]) was “inactive” each time. Besides, the Potency result in test [14] was “inactive”. For the same compound, the call in test [12], in test [13], in test [15], in [16], in [17] and in test [18] was inactive.

As for `Cn1cc[nH]c1=S`, the Potency result in test [1], in test [2], in [3], in test [4], in test [5] and in test [6] was “inactive” in each case. Also, the Potency result (in [7]; in test [8]; with Aromatase (Homo sapiens); in [9]; in test [11]; in [14]) was “inactive” throughout. Also, the outcome in test [12], in test [13], in test [15], in test [16], in test [17] and in test [18] was inactive.

With `Cc1noc(NS(=O)(=O)c2ccc(N)cc2)c1C`, the Potency result in test [1], in test [2], in test [3], in [4], in test [5] and in test [7] was “inactive” throughout. The Potency entry (in test [8]; with Aromatase (Homo sapiens); in test [9]; in test [10]; in [11]; in test [14]) was “inactive” in each case. Besides, in test [6], the Potency was 29.8 µM (active) and inactive. Also, the call in test [12], in test [13], in [15], in test [16], in [17] and in test [18] was inactive.

Regarding `Cc1ccc(C)c(OCCCC(C)(C)C(=O)O)c1`, the Potency result in [1], in [2], in test [3], in test [4], in [5] and in test [6] was “inactive” in each case. For the same compound, the Potency result (in test [7]; in [8]; with Aromatase (Homo sapiens); in [9]; in test [11]; in test [14]) was “inactive” in each case. For the same compound, in [10], the Potency result was “inactive and 48.9 µM (active)”. The outcome in [13], in test [15], in test [16], in test [17] and in test [18] was inactive.

Regarding `O=c1ccc2ccccc2o1`, the Potency entry in [1], in test [2], in test [3], in test [4], in [5] and in [7] was “inactive” in each case. Also, the Potency result (in test [8]; with Aromatase (Homo sapiens); in test [9]; in test [10]; in test [11]; in test [14]) was “inactive” each time. Besides, in test [6], the Potency is 18.8 µM (active) and inactive. For the same compound, the outcome in test [12], in test [19], in [13], in test [15], in [16] and in test [17] was inactive. Besides, the result in test [18] was inactive.

`CC(=O)NS(=O)(=O)c1ccc(N)cc1`: the Potency entry in test [1], in test [2], in test [3], in test [4], in [5] and in [6] was “inactive” each time. Moreover, the Potency entry (in [7]; in test [8]; with Aromatase (Homo sapiens); in [9]; in test [10]; in test [11]) was “inactive” in each case. In addition, in test [14], the Potency result is “inactive”. The call in test [13], in test [15], in test [16], in [17] and in test [18] was inactive.

`O=C(O)CCC(=O)O`: the Potency result in test [1], in test [2], in test [3], in [4], in test [5] and in test [6] was “inactive” throughout. The Potency result (in test [7]; in [8]; with Aromatase (Homo sapiens); in [9]; in test [10]; in test [11]) was “inactive” each time. Further, in [14], the Potency entry is “inactive”. Also, the result in [12], in [13], in test [15], in [16], in test [17] and in test [18] was inactive.

Consider `CCCCC1C(=O)N(c2ccccc2)N(c2ccccc2)C1=O`, for which the Potency result in [1], in [2], in [3], in test [4], in test [5] and in [6] was “inactive” in each case. For the same compound, the Potency result (in test [7]; in test [8]; with Aromatase (Homo sapiens); in [9]; in test [10]; in [11]) was “inactive” each time. The Potency result in test [14] is “inactive”. For the same compound, the result in [12], in [13], in test [15], in test [16], in test [17] and in test [18] was inactive.

Turning to `NC(=O)c1ccccc1O`, the Potency entry in test [1], in [2], in test [3], in [4], in [5] and in test [6] was “inactive” in each case. For the same compound, the Potency entry (in test [7]; in test [8]; with Aromatase (Homo sapiens); in test [9]; in [10]; in test [11]) was “inactive” each time. For the same compound, in [14], the Potency entry was “inactive”. Besides, the compound was called inactive in [12], in [13], in [15], in test [16], in test [17] and in test [18].

Turning to `O=C(O)c1[nH]n(-c2ccc(S(=O)(=O)O)cc2)c(=O)c1N=Nc1ccc(S(=O)(=O)O)cc1`, the Potency result in test [1], in [2], in [3], in [4], in test [5] and in test [6] was “inactive” each time. For the same compound, the Potency result (in test [7]; with Aromatase (Homo sapiens); in test [10]; in test [14]) was “inactive” each time. For the same compound, the Potency entry was “inactive and 54.6 µM (active) and 64.1 µM (active)” in [8]; 30.7 µM (active) and 57.1 µM (active) in test [9]; 30.7 µM (active) and 22.7 µM (active) in [11]. In addition, the compound was classed as inactive in [12], in test [13], in test [15], in test [16], in test [17] and in test [18].
